Activity calls are given as the source filed them. Cut-off read from the data, not from the text of the source: active = inhibition above about 25%; inactive = the rest. Numbered stars: 1 amine (or outer) side, 2 acyl side, 3 side chain; on linkers, the order of the positions; unused ones are H or OH. Bridge positions count the residues as written; N and C are the ends. Square brackets hold non-standard residues; d marks the D form. Peptide text beside a SMILES is read from it. ξ: configuration not given here. X1 = CC[C@H](CCC[C@@H](O)[C@@H](C)C(=O)O[C@H](C)[C@@H](C)C/C=C(C)/C(=C\C(=O)[*:1])OC)O[*:2]; NMeξIle = CC[C@H](C)C(NC)C(=O)O; NMeV = CN[C@H](C(=O)O)C(C)C; NMeS = CN[C@@H](CO)C(=O)O

Usually inhibition stands for the change of the read-out against control, counted positive when it falls.

The nature of the assay: VP16 transactivation inhibitors, counter-screen for SRC1 inhibitor project, cell-based, luminescence, high throughput (AID 588824). Particulars: cell-based VP16 transactivation luciferase luminescence; at 3.6 µM; hits give high values.
Regarding `CCC1(O)C(=O)OCc2c1cc1n(c2=O)Cc2cc3c(N)cccc3nc2-1` (stereo not given), the inhibition was 71.3% (active). Under `CCCOC(c1ccccc1)(c1ccc(C(F)(F)F)cc1)C(Oc1nc(C)cc(C)n1)C(=O)O` (stereo not given) stands 68.1% (active); under `N=c1c2c(n(Cc3ccc(F)cc3)c3c1CCC3)CCC2`, 43.6% (active); under `Cc1cc(/C=N/n2cnnc2)c(C)n1-c1ccc(OCc2ccc(Cl)cc2Cl)cc1`, 37.6% (active). The value for `CCN(CC)c1ccc2nc3ccc(N)cc3[n+](-c3ccccc3)c2c1` was 81.5% (active); that for `Cc1ccc2[nH]c3nc(N/N=C/c4cccc(O)c4)nnc3c2c1` was 48.2% (active). Under `CCCC(=O)NC(c1ccccc1Cl)c1ccc2cccnc2c1O` (stereo not given) stands 53.4% (active); under `CN(Cc1cnc2nc(N)nc(N)c2n1)c1ccc(C(=O)NC(CCC(=O)O)C(=O)O)cc1C(F)(F)F` (stereo not given), 5.94% (inactive). As for `O=[N+]([O-])c1ccc(Sc2cccc[n+]2[O-])c2nonc12`, the inhibition was 93.3% (active). On to `COc1cc(C=NO)nc(-c2ccccn2)c1`, for which the inhibition is 36.5% (active). As for `COc1ccc(Cn2c(-c3ccc(C)cc3)c[n+]3ccccc23)cc1`, the inhibition is 54.5% (active). As for `Cc1ccc(S(=O)(=O)/N=C2\C=C(Nc3ccc(O)cc3)C(=O)c3ccccc32)cc1`, the inhibition was 86.3% (active). The value for `CC[n+]1c(C=C2C=C(C)OC(C)=C2)sc2ccccc21` was 71.5% (active); that for `CCCCCn1c2c(c(=N)c3ccccc31)CCC2` was 60% (active); that for `CCOc1ccccc1O[C@H](c1ccccc1)[C@H]1CNCCO1` was 1.35% (inactive). Under `COC(=O)C1=C(CN2CCCc3ccccc32)NC(=O)NC1c1ccc(F)cc1` (stereo not given) stands 34.7% (active).

Consider `CC(=NNC(=S)Nc1cccc(C)c1)c1ccccn1`, for which the inhibition was 66.7% (active). The value for `CC(C)(C)N(Cc1ccc2c(c1)OCO2)C(=O)/C=C\S(=O)c1ccccc1` (stereo not given) was 38.1% (active); that for `COc1ccccc1-n1cc([C@@H]2C[C@H]3CN(c4ccccc4)C(=O)[C@]34CCCN24)cn1` was 47.4% (active); that for `COc1ccc2cc3cc(C(=O)Nc4cc(OC)c(OC)c(OC)c4)oc3nc2c1` was 46.1% (active).

In the case of `CCCc1nc2c(=O)n(C)c(=O)nc-2n(C)n1`, the inhibition is 64% (active). Regarding `CC[C@@H]1CCC[C@@H](O)[C@@H](C)C(=O)O[C@H](C)[C@@H](C)C/C=C(C)/C(OC)=C\C(=O)N(C)C([C@@H](C)CC)C(=O)N(C)[C@@H](C(C)C)C(=O)N(C)[C@@H](COC)C(=O)N2CCC[C@H]2C(=O)N(C)[C@@H](C(C)C)C(=O)N2CCC[C@H]2C(=O)O1` (stereo not given in full) ([NMeξIle][NMeV][NMeS](Me)P[NMeV]P; linker N-C via X1), the inhibition is 87.5% (active). Under `CC1(C)CC(N2CCN(Cc3ccccc3)CC2)=CC(=[N+]2CCCCC2)C1` stands 40.7% (active). Regarding `Cc1ccc(-c2cc3cccc[n+]3cc2-c2ccc(C)cc2)cc1`, the inhibition is 64.4% (active).

Regarding `CC(=O)NC(c1ccc(Cl)cc1)c1ccc2cccnc2c1O` (stereo not given), the inhibition was 78.4% (active). Under `CCN(CC)CCn1c2ccccc2c2cnc(N)c(C#N)c21` stands 50.6% (active); under `C(=NNc1ccc2ccccc2n1)c1ccccn1`, -33.3% (inactive).

For `CN(C)CCNc1ccc(CO)c2oc3ccc(O)cc3c(=O)c12`, the inhibition is 33.1% (active). The value for `CCCCCc1ccc(OCCC[n+]2ccccc2)c(CCCCC)c1` was 65.9% (active); that for `COc1ccc(CCNc2ncnc3c2oc2ccccc23)cc1OC` was 32.5% (active).

`COc1ccccc1C(=O)Nc1nc2ccccc2s1`: the inhibition was 71% (active). Consider `CC(NNC(=S)N1CCN(c2ccccn2)CC1)c1nccc2ccccc12` (stereo not given), for which the inhibition is 59.5% (active). The value for `COc1cc(NS(C)(=O)=O)ccc1Nc1c2ccccc2nc2ccccc12` was -3.17% (inactive); that for `CN(C)c1cc[n+](CC(=O)c2ccc(-c3ccccc3)cc2)cc1` was 66.5% (active).

In the case of `Cc1ccc2ccc3cccnc3c2n1`, the inhibition is 24.6% (inactive). The value for `CC1=NN(c2nc3ccccc3[nH]2)C(=O)C1Cc1ccccc1` (stereo not given) was 67.5% (active); that for `N=c1c2c(-c3ccccc3)c(-c3ccccc3)n(Cc3ccccc3)c2ncn1CCO` was 57.8% (active); that for `COc1cccc(Cn2c(NCc3cccnc3)nc3c2c(=O)n(C)c(=O)n3C)c1` was 38% (active).

In the case of `CC(C)(O)C#Cc1ccc([C@@H]2C[C@H]3CN(c4ccccc4)C(=O)[C@]34CCCN24)s1`, the inhibition was 42.1% (active). In the case of `O=C(N/N=C(\c1ccccc1)c1cccnc1)c1cccc(F)c1`, the inhibition was 43% (active).

The values above are taken from PubChem BioAssay.
